This note sets out measurements from PubChem BioAssay (Tox21).

Assay [1] can be described thus: qHTS assay to test for compound auto fluorescence at 535 nm (green) in HEK293 cells (AID 720680). Background: qHTS replaces the single test concentration by a dilution series.
A short description of assay [2]: qHTS assay to test for compound auto fluorescence at 460 nm (blue) in HEK293 cell free culture (AID 720681). In short, it runs like this:
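Compounds were added to cell-free DMEM with 10% FBS and fluorescence read directly. The blue channel used 405 nm excitation and 460 nm emission, with triamterene as the reference fluorophore.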

A short description of assay [3]: qHTS assay to test for compound auto fluorescence at 535 nm (green) in HEK293 cell free culture (AID 720682). In short, it runs like this: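 Green-channel intensity (Ex/Em 485/535 nm) was recorded from compound-treated wells containing only DMEM with 10% FBS. Fluorescein provided the equivalency standard.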
The nature of assay [4]: qHTS assay to test for compound auto fluorescence at 590 nm (red) in HEK293 cell free culture (AID 720683). In short, it runs like this:
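Cell-free wells of DMEM with 10% FBS received compound, and intrinsic fluorescence was read at excitation/emission 540/590 nm. Values expressed as equivalence to Rose Bengal sodium.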

Assay [5] in a line: qHTS assay to test for compound auto fluorescence at 590 nm (red) in HepG2 cell free culture (AID 720684). Summed up:
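Compounds are added to culture medium (MEM, 10% FBS) lacking cells, then fluorescence is read at excitation 540 nm, emission 590 nm, with Rose Bengal sodium as the equivalency standard.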

Assay [6] can be described thus: qHTS assay to test for compound auto fluorescence at 460 nm (blue) in HepG2 cell free culture (AID 720685). Summed up: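 Compound (23 nL) or DMSO pinned into cell-free MEM with 10% FBS; blue fluorescence read at 405/460 nm excitation/emission, expressed as auto-fluorescence equivalency to triamterene.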
The nature of assay [7]: qHTS assay to test for compound auto fluorescence at 535 nm (green) in HepG2 cell free culture (AID 720686).
Assay [8] can be described thus: qHTS assay to test for compound auto fluorescence at 460 nm (blue) in HepG2 cells (AID 720687). In short, it runs like this:
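HepG2 cells in MEM with 10% FBS, attached overnight at 37 C, were exposed to compound or DMSO for 1 hr at 37 C, 5% CO2. Blue fluorescence was read at 405/460 nm, with triamterene as reference fluorophore.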

Assay [9] addresses Glucocorticoid receptor (Homo sapiens) (UniProt P04150). The assay is described as follows: qHTS assay to identify small molecule antagonists of the glucocorticoid receptor (GR) signaling pathway (AID 720692; active = well fitted inhibition curve with a large enough effect in the signal ratio in the repeat runs, not every such curve was filed as active; the % refers to the signal ratio). In short, it runs like this: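 HeLa GR-bla cells; cmpd + dex 5 nM final, 18 h 37 C; LiveBLAzer B/G FRET substrate 2 h RT; fluorescence intensity read. Antagonist mode, qHTS.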

A short description of assay [10]: qHTS assay to identify small molecule antagonists of the glucocorticoid receptor (GR) signaling pathway - cell viability counter screen (AID 720693). Also: nearly all actives have a fitted effect of over 55% in size.
Assay [11] is described as follows: qHTS assay for identifying genotoxic compounds that show differential cytotoxicity against isogenic chicken DT40 cell lines with known DNA damage response pathways - wild type cell line (AID 743012). Also: nearly all actives have a fitted effect of over 60% in size. Also: potency is read from the fitted curve at half-maximal effect. Summed up: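 Wild type DT40, 300 cells/well, ~0.5 h settle at 37 C/5% CO2; compounds in DMSO added by pintool; 40 h at 37 C/5% CO2; CellTiter-Glo, 30 min RT; luminescence.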

Assay [12] is described as follows: qHTS assay for identifying genotoxic compounds that show differential cytotoxicity against isogenic chicken DT40 cell lines with known DNA damage response pathways - Rev3 mutant cell line (AID 743014). Also: nearly all actives have a fitted effect of over 55% in size. Also: potency is read from the fitted curve at half-maximal effect.
A short description of assay [13]: qHTS assay to identify small molecule antagonists of the androgen receptor (AR) signaling pathway - cell viability counter screen (AID 743033; also: nearly all actives have a fitted effect of over 45% in size).
Assay [14] addresses Androgen receptor (Homo sapiens) (UniProt P10275). As to the kind of experiment: qHTS assay to identify small molecule antagonists of the androgen receptor (AR) signaling pathway (AID 743035; active = well fitted inhibition curve with a large enough effect in the signal ratio in the repeat runs, not every such curve was filed as active; the % refers to the signal ratio). In short, it runs like this:
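Fluorescence from a beta-lactamase FRET substrate (LiveBLAzer B/G, 2 h, room temperature) measured inhibition of R1881-stimulated signaling in GeneBLAzer AR-UAS-bla HEK293 cells exposed to compound for 16 h at 37C.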

Assay [15] has the same target. The assay is described as follows: qHTS assay to identify small molecule agonists of the androgen receptor (AR) signaling pathway (AID 743036; active = well fitted activation curve with a large enough effect in the signal ratio in the repeat runs, with a control signal flat, not every such curve was filed as active; the % refers to the signal ratio). Summed up: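 Cell-based FRET reporter assay: HEK293 line with a UAS-beta-lactamase construct, compounds added in DMSO, 16 h exposure at 37C, then 2 h substrate step at room temperature and fluorescence intensity read.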
The target is the same in assay [16]. The assay is described as follows: qHTS assay to identify small molecule agonists of the androgen receptor (AR) signaling pathway using the MDA cell line (AID 743040; also: nearly all actives have a fitted effect of over 20% in size). Summed up:
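Human breast carcinoma MDA-kb2 reporter cells (MMTV-luc, AR/GR elements) were treated for 16 h at 37C in 0% CO2 following a 5 h settling period. Signal was quantified by ONE-Glo luminescence.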

Assay [17] is described as follows: qHTS assay to identify small molecule antagonists of the androgen receptor (AR) signaling pathway using the MDA cell line - cell viability counter screen (AID 743041; also: nearly all actives have a fitted effect of over 45% in size). Summed up: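 Same-well cytotoxicity was assessed by CellTiter-Fluor in MDA-kb2 AR-luc cells after 16 h of compound treatment under R1881 agonism.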
Assay [18] addresses Androgen receptor (Homo sapiens) (UniProt P10275). As to the kind of experiment: qHTS assay to identify small molecule antagonists of the androgen receptor (AR) signaling pathway using the MDA cell line (AID 743042; also: nearly all actives have a fitted effect of over 55% in size). Summed up: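 MDA-kb2 breast carcinoma cells carrying MMTV-luciferase (AR/GR responsive) were co-treated with compounds and the agonist R1881 for 16 h at 37C. Inhibition read as ONE-Glo luminescence; CellTiter-Fluor fluorescence measured in parallel for cytotoxicity.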

The nature of assay [19]: qHTS assay for identifying genotoxic compounds that show differential cytotoxicity against isogenic chicken DT40 cell lines with known DNA damage response pathways - Rad54/Ku70 mutant cell line (AID 743015). Also: nearly all actives have a fitted effect of over 60% in size.
The target in assay [20] is Glucocorticoid receptor (Homo sapiens) (UniProt P04150). The assay is described as follows: qHTS assay to identify small molecule agonists of the glucocorticoid receptor (GR) signaling pathway (AID 720691; active = well fitted activation curve with a large enough effect in the signal ratio in the repeat runs, not every such curve was filed as active; the % refers to the signal ratio). Summed up:
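Fluorescence intensity from LiveBLAzer B/G FRET substrate (2 h, room temperature) reports beta-lactamase expression driven by the glucocorticoid response element in GR-bla HeLa cells after 18 h compound exposure at 37 C.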

Unmarked numbers belong to inactive results. Inconclusive results are not listed. Active and inactive are the calls of the source. Unless noted, calls follow the shape of the dose curve; as a rule, active = well fitted curve in the direction sought with a large enough effect in the repeat runs; inconclusive = weak or mixed curves; inactive = no such curve, though single readings can be large; an effect the other way counts as inactive or inconclusive.
% is scaled to controls: 0 for no effect and ±100 for the full control effect.

Chain of Glucocorticoid receptor (Homo sapiens) (P04150 whole entry, looked up): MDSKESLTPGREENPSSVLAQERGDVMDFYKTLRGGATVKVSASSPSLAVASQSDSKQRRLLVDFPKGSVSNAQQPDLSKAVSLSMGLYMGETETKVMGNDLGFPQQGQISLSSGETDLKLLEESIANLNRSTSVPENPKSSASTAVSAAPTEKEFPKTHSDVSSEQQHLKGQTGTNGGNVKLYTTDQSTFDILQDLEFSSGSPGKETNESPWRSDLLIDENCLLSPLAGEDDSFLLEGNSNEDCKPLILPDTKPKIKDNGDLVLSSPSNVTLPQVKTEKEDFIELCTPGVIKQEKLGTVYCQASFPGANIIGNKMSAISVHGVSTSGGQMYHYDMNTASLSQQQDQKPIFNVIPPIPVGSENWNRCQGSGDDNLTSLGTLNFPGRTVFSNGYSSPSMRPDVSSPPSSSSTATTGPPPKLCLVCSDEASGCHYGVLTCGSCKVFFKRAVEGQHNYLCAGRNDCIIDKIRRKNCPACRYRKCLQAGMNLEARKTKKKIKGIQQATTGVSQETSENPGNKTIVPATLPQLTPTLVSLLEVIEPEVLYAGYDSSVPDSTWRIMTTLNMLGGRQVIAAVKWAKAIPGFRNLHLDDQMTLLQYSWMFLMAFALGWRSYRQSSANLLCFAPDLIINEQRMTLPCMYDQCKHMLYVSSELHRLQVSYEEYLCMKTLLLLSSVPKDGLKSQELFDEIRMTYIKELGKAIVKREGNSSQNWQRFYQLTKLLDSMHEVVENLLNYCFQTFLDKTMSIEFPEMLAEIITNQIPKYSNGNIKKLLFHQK
Chain of Androgen receptor (Homo sapiens) (P10275 whole entry, looked up): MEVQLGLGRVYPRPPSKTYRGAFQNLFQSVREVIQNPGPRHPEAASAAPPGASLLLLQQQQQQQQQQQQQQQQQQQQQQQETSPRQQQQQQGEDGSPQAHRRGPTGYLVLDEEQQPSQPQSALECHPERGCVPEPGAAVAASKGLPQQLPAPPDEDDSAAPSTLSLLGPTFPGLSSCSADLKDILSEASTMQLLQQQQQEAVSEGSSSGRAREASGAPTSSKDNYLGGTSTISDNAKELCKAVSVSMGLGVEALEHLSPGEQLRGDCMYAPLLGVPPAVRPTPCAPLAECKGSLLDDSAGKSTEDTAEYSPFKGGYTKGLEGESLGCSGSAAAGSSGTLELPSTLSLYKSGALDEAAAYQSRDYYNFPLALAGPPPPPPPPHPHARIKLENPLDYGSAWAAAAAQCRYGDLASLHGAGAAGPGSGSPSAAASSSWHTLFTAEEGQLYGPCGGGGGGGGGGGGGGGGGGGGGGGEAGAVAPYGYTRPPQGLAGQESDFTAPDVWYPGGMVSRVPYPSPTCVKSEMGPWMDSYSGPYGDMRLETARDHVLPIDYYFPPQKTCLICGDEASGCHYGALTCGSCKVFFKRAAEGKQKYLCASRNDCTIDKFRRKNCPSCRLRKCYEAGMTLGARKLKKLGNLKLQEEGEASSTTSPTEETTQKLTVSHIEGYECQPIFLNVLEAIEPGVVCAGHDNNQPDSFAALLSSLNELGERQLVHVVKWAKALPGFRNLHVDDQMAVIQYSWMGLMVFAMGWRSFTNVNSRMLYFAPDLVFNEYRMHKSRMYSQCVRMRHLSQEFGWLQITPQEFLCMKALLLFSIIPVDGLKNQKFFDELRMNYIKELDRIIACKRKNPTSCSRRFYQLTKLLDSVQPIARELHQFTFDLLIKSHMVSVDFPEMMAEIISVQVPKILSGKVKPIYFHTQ

Consider `C=COCCOCCOCCOC=C`, for which the result in [1], in [2], in assay [3], in [4], in assay [5] and in assay [6] was inactive. Further, the call in assay [7], in assay [8], in assay [9], in assay [10], in assay [15] and in [16] was inactive. For the same compound, the Potency result in [11], in [12], in assay [13], in assay [14], in assay [17] and in assay [18] was “inactive” in each case.
As for `Cc1ccc2c(c1)OCC(=O)CO2`, the outcome in assay [1], in assay [2], in [3], in assay [4], in assay [5] and in assay [6] was inactive. Also, the compound was classed as inactive in [7], in [8], in [9] and in [10]. Besides, the Potency result in [11], in assay [12], in [19] and in assay [13] was “inactive” in each case.
For the compound `Nc1ncnc(Nc2ccccc2)n1`, the result in assay [1], in assay [2], in assay [3], in assay [4], in [5] and in assay [6] was inactive. For the same compound, the call in assay [7], in assay [8] and in assay [10] was inactive. For the same compound, the Potency result in assay [20], in assay [11], in assay [12], in assay [19], in [13] and in assay [17] was “inactive” throughout.
For `O=C1c2ccccc2C(=O)C1c1ccccc1`, the fluorescence, % of fluorescein in [1] is -0.0324% [at 18.6 µM]. The fluorescence, % of fluorescent control in assay [2] is -0.0862% [at 18.6 µM]; in assay [4], 0.0114% [at 18.6 µM]; in assay [6], -0.0248% [at 18.6 µM]; in assay [8], -0.0075% [at 18.6 µM]. Besides, the activity change in assay [3] was -0.148% [at 18.6 µM]. Also, the fluorescence, % of Rose Bengal in assay [5] is -0.261% [at 18.6 µM]. Also, in [7], the fluorescence, % of fluorescein control is -0.0587% [at 18.6 µM]. Moreover, the Potency result in assay [20], in assay [11], in assay [12], in assay [19], in [13] and in assay [17] was “inactive” throughout. The call in assay [10] was inactive.
Take `O=C(O)Cc1ccc(Cl)cc1Cl`: the compound was called inactive in [1], in assay [2], in assay [3], in assay [4], in assay [5] and in [6]. In addition, the outcome in assay [7], in [8], in assay [9], in assay [10] and in assay [16] was inactive. In addition, the Potency in assay [11] is 61.1 µM (active); in [12], 27.3 µM (active). Moreover, the Potency result in assay [13], in assay [14], in assay [17] and in assay [18] was “inactive” in each case.
Turning to `CNC(=O)[C@H]1O[C@@H](n2cnc3c(NCc4cc(Cl)ccc4OCc4cc(C)no4)ncnc32)[C@H](O)[C@@H]1N`, the compound was classed as inactive in assay [1], in assay [2], in assay [3], in assay [4], in assay [5] and in assay [6]. Besides, the result in assay [7], in assay [8], in [9], in assay [10], in assay [15] and in [16] was inactive. Further, the Potency entry in [12], in [19], in [13], in assay [14], in [17] and in [18] was “inactive” in each case.
Turning to `ClCCCl`, the outcome in assay [1], in assay [2], in [3], in [4], in [5] and in assay [6] was inactive. Also, the compound was classed as inactive in assay [7], in [8] and in assay [9]. The Potency entry in [11], in assay [12] and in [13] was “inactive” in each case.
As to `CN1C(C)(C)CCCC1(C)C`, the compound was called inactive in assay [1], in assay [2], in [3], in [4], in assay [5] and in [6]. Also, the compound was classed as inactive in [7], in [8] and in [10]. For the same compound, the Potency entry in assay [20], in assay [11], in assay [12], in [13] and in [17] was “inactive” each time.
